# HttQ103 aggreg: inhibitors of mutant huntingtin aggregate formation in PC12 cells. PC12 HttQ103-GFP aggregates, Acumen cytometry, 40 h. Potency, µM (doses to about 46.1 µM), without a hit: top-dose activity change, negative = inhibition, most hits filed as inhibitors. 220,000 compounds, 1.1% hits. AID 1688; active = well fitted curve in the direction sought with a large enough effect; inconclusive = small, poorly fitted or top-dose-only effect, or another doubt; inactive = no such curve, though single readings can be large; an effect the other way counts as inactive or inconclusive; also: potency is read from the fitted curve at half-maximal effect; % is scaled to controls: 0 for no effect and ±100 for the full control effect; nearly all actives have a fitted effect of over 60% in size
#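 Aggregates are detected as GFP objects 1–25 µm with signal 6 STDEV over background in lysates of induced PC12 cells. These carry Huntingtin exon 1 with 103 glutamines fused to GFP under an ecdysone promoter; compounds titrated.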
# ALDH1A1 inh: blocks purified human ALDH1A1 activity; P00352; Purified ALDH1A1, NADH fluorescence, propionaldehyde substrate; Potency, µM (titrated, usually from 75.3 µM), for inactives: at the top dose activity, negative = inhibition, most hits filed as inhibitors; 220,000 compounds, 7.3% hits; AID 1030;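 also: potency is read from the fitted curve at half-maximal effect; plate controls were no enzyme wells and a reference inhibitor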
# Target sequence (P00352 whole entry, looked up): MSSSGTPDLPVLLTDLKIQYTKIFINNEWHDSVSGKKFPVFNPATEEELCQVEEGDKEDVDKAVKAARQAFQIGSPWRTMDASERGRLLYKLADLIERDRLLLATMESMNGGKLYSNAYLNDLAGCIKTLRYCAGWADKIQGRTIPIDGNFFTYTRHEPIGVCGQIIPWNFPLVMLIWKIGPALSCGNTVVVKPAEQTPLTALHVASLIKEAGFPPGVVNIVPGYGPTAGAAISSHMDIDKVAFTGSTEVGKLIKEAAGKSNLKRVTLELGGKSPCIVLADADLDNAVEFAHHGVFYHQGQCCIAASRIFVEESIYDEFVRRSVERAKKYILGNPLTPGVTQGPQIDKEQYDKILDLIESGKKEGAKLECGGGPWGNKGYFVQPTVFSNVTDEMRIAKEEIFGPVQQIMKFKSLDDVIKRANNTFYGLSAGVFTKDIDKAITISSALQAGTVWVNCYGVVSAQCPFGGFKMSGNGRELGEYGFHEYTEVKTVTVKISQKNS
# PNC inhibitor: perinucleolar compartment assembly inhibition. PC3M PTB-GFP, PNC prevalence imaging, 16 h; active compounds read low. activity change (PNC), negative = inhibition, % at 10 µM. 140,000 compounds, 3.1% hits;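 active = readout at or below -70, meaning at least 70% loss of cells showing the perinucleolar compartment, a nuclear body marking cancer cells; inconclusive = readout between -30 and a set limit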;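 also: plate controls were DMSO wells for no effect and camptothecin positive control wells for full effect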
#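 PC3M cells stably expressing PTB-GFP, 750–1000 cells/well, treated 16 h at 37 °C with compound (23 nl of library stock), in duplicate. After paraformaldehyde fixation and Hoechst stain, imaged at 20x; PNC prevalence scored by image analysis.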
# RGS12 GoLoco inh: blocks human Gai1 binding to RGS12 GoLoco peptide, red readout. P63096. Gai1:RGS12 GoLoco peptide FP, rhodamine, 10 min. Potency, µM (highest dose often 61.6 µM), without a hit: at the top dose activity, negative = inhibition, hits mostly inhibitors. 230,000 compounds, 0.44% hits; active = well fitted inhibition curve with a large enough effect, not every such curve was filed as active; inactive = no such curve, though single readings can be large or run the other way; also: potency is read from the fitted curve at half-maximal effect; % is scaled to controls: 0 for no effect and ±100 for the full control effect; nearly all actives have a fitted effect of over 30% in size
# HTT ATP protect: cytoprotection in Huntington HTT-Q103 PC12 cell model. Potency, µM (doses to about 56.4 µM), for the others: cytoprotection (ATP increase), actives largely listed as activators. AID 1471. PC12 HTT-Q103 induced, cytoprotection, ATP luminescence, 40 h. 230,000 compounds, 0.14% hits; active = well fitted curve in the direction sought with a large enough effect; inconclusive = small, poorly fitted or top-dose-only effect, or another doubt; inactive = no such curve, though single readings can be large; an effect the other way counts as inactive or inconclusive; also: potency is read from the fitted curve at half-maximal effect; % of control where 0% means no effect; nearly all actives have a fitted effect of over 45% in size
#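 PC12 cells with ecdysone-inducible HTT exon 1 Q103-GFP, induced with 100 nM tebufenozide and co-treated with library compounds in a dose series (1536-well, 1500 cells/well). Cytoprotection read as ATP content by ATPlite luminescence.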
# HPGD inh: inhibitors of human 15-hydroxyprostaglandin dehydrogenase (HPGD); P15428; Potency, µM, for inactives: at the highest dose activity change, negative = inhibition, most hits filed as inhibitors; purified HPGD, NADH fluorescence kinetic, PGE2 substrate; 150,000 compounds, 4.3% hits; AID 894; also: potency is read from the fitted curve at half-maximal effect; % is scaled to controls: 0 for no effect and ±100 for the full control effect
# Target sequence (P15428 whole entry, looked up): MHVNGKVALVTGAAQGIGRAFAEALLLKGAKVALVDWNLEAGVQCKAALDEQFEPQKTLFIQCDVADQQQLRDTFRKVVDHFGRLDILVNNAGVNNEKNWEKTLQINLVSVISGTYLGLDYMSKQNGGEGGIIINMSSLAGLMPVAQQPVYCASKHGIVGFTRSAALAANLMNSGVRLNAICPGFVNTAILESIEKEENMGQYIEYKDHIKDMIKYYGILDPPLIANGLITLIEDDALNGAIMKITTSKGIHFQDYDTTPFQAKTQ
#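 NADH formation kinetics: reaction with 30 uM PGE2 and 1 mM NAD+ (final), 20 nM enzyme, Tris-HCl pH 8 with Tween 20, after 15 min compound preincubation at room temperature. Fluorescence change, last versus first of five reads.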
# Starred values were filed as active, the others as inactive; u = inconclusive; x = no result given; [ ] = dose if it differs, or a comment. This is a sample that favours compounds with a hit; in the whole collection about 11% have one here. Unless noted, calls follow the shape of the dose curve; as a rule, active = well fitted inhibition curve with a large enough effect (not every such curve was filed as active); inconclusive = small, poorly fitted or top-dose-only effect, or another doubt; inactive = no such curve, though single readings can be large or run the other way.
SMILES,HttQ103 aggreg,ALDH1A1 inh,PNC inhibitor,RGS12 GoLoco inh,HTT ATP protect,HPGD inh
O=C(Sc1nnnn1C1CCCCC1)c1cccs1,-9%,10µM*,u,-13%,-6%[0.074 µM],25µM*
CSCCC1C(=O)OC2(C)CC(C)(C)NC(=S)N12 (stereo not drawn),-29%,3%,-100*,11%,21%[10 µM],-10%
COc1ccc(CCNC(=O)CSc2ccsc2[N+](=O)[O-])c(OC)c1,12%,14µM*,x,8%,16%[10 µM],x
COCCOC(=O)c1[nH]c2c(c1C)C(=O)CC(c1ccc(N(C)C)cc1)C2 (stereo not drawn),-27%,14µM*,u,-19%,-5%[10 µM],-6%
CCOC(=O)c1c(/N=C/C2=C(O)CC(C)(C)CC2=O)sc(C)c1C,-2%,7.1µM*,-6,5%,13%[10 µM],-5%
CC(=O)O[C@H]1C(=O)[C@]2(C)[C@H]([C@H](OC(=O)c3ccccc3)[C@@]3(O)C[C@H](OC(=O)[C@@H](O)[C@@H](NC(=O)c4ccccc4)c4ccccc4)C(C)=C1C3(C)C)[C@]1(OC(C)=O)CO[C@@H]1C[C@@H]2O,x,x,x,x,-3%,x
COc1ccc(CN2CCS(=O)(=O)CC2)cc1OC,-3%,-14%,x,-2%,-29%,x
Clc1ccccc1C(Nc1cnccn1)Nc1cnccn1,x,-12%[13.5 µM],x,7%[14.2 µM],13%[10 µM],u
CC(C)C(=O)Nc1ncc(Cc2cccc(Cl)c2)s1,-5%,-3%,x,22%,-45%,x
N#Cc1nc(Cc2ccccc2)oc1NCc1ccccc1,2%,-3%,221,33%,-8%[10 µM],14µM*
COC(=O)C1CCN(S(=O)(=O)Cc2ccccc2)CC1,19%,u,31,3%,-2%[10 µM],22µM*
CCn1c(C)nc2cc(C(=O)NNC(=S)NC(=O)c3ccccc3)ccc21,-23%,25µM*,x,11%,-1%,x
COC(=O)c1ccc(C23CC2(C(NP(=O)(c2ccccc2)c2ccccc2)c2ccccc2)C3)cc1 (stereo not drawn),x,32µM*,x,1.4µM*,-48%,-19%
COc1ccccc1C(CC(=O)N1CCCC1)c1ccc2c(c1)OCO2 (stereo not drawn),-14%,8%,x,8%,-19%,x
Nc1c(C(=O)c2ccccc2)sc2snc(SCC(=O)c3ccccc3)c12,7%,10µM*,-27,12%,-18%,-29%
CSc1nnc(NC(=O)c2ccc(C)c(S(=O)(=O)N3CCOCC3)c2)s1,3%,u,u,4%,-25%,20µM*
COc1ccccc1CN(CC(=O)NCc1ccco1)C(=O)CNS(=O)(=O)c1ccc(C)cc1,0%,22µM*,-15,3%,-18%[10 µM],3%
CCOC(=O)CN1CC23C=CC(O2)C(C(=O)NCc2ccc(C)cc2)C3C1=O (stereo not drawn),3%,-3%,-28,-21%,-1%,16µM*
COc1ccc(NS(=O)(=O)c2cc(Cl)ccc2Cl)cc1S(=O)(=O)N1CCCCC1,15%[9.22 µM],-6%,x,-1%,-20%,x
N/C(CN1CCCC1=O)=N\O,-7%,8%,29,0%,-7%[10 µM],-8%
CNCC(O)c1cccc(O)c1 (stereo not drawn),x,7%,x,-9%,-6%,-13%
Cc1ccc(C(=O)CSc2nnc3c4ccccc4nc(C(C)(C)C)n23)cc1,23%,u,24,16%,10%[10 µM],-22%
N#CC(C#N)=C1C=CC=CN1/C(=C\c1ccccc1Cl)C(=O)c1ccccc1,u,u,-8,41%,x,7.9µM*
COc1ccccc1/C=C/C=N/NC(=O)c1ccc2nc[nH]c2c1,14%,-6%,x,6%,-42%,x
COc1cc2cc(CN(Cc3nnnn3C3CCCC3)C3CCCC3)c(=O)[nH]c2cc1OC,1%,-3%,u,11%,-15%,-14%
SMILES,HttQ103 aggreg,ALDH1A1 inh,PNC inhibitor,RGS12 GoLoco inh,HTT ATP protect,HPGD inh
CCCS(=O)(=O)c1nc(S(=O)(=O)c2ccc(C)cc2)c(NCCCN2CCOCC2)s1,13%,14µM*,-18,9%,-1%,-15%
C=CCN(c1ccc(C(=O)N2CCCC2)cc1)S(C)(=O)=O,11%,-8%,-9,0%,16%[10 µM],20µM*
COC(=O)N[C@H](C[N+](=O)[O-])c1cccc(C)c1,x,5%,x,3%,x,-8%
Nc1ccccc1C(=O)CC(N)C(=O)O (stereo not drawn),x,-10%,x,-2%,u,-2%
CCOC(=O)N/N=C(C)/C=C/c1ccco1,29%,10µM*,-8,-12%,6%[10 µM],-16%
COc1cccc(Cn2c(=O)c(C)nc3cnc(OC)nc32)c1,x,-3%,x,27%,-26%,x
O=C(CSC(=S)N1CCCC1)c1cc(Br)cc(Br)c1O,u,16µM*,x,132%,-56%,x
CN(C)C(=O)COC(=O)c1cccnc1Nc1ccccc1F,-2%,-10%,-1,3%,3%[1.9 µM],-15%
CCOc1nc(NCCC2=CCCCC2)nc(N2CCOCC2)n1,4%,-9%,-23,1%,20%[10 µM],-7%
CC1CCN(CC(=O)Nc2sc3c(c2C#N)CCC3)CC1,16%,u,9,x,8%[1.9 µM],x
O=C1CCSc2ccc(Cl)cc2N1Cc1cccc(Cl)c1,22µM*,u,u,-2%,-5%[10 µM],-15%
CCC(C(=O)NC(C)CCc1ccccc1)n1nc(C)n2c(cc3occc32)c1=O (stereo not drawn),11%,9%,u,-3%,-14%,-12%
C=CCn1c(CCC(O)COCCC)n[nH]c1=S (stereo not drawn),7%[9.22 µM],-1%,x,16%,19%[10 µM],x
CC(=NC(C)C)C1=C(O)C(C)OC1=O (stereo not drawn),-4%,6%,2,1%,9%[10 µM],0%
O=C(CCN1C(=O)c2ccccc2S1(=O)=O)Nc1ccc2c(c1)OCCO2,7%,6.3µM*,10,-6%,9%,-16%
CCOC(=O)CCCCC1=CC2=CC(=O)C(C)(O)C(=O)C2=CO1 (stereo not drawn),x,-7%[13.5 µM],x,x,-12%[10 µM],x
CCCC(=O)Nc1ccc(Nc2ccccc2)cc1,-9%,u,u,-10%,16%[0.074 µM],16µM*
COc1cccc(Nc2ncc3ncc(=O)n(C[C@H]4CCCO4)c3n2)c1,x,-12%,x,9%,-40%,x

# Assay outcomes deposited in PubChem BioAssay by National Center for Advancing Translational Sciences (NCATS).
